Screens (PubChem BioAssay)
In the library only some 3.4% were active in any assay of this set; here they are far more common.
HGIII-sPLA2 inh: Inhibits HGIII-sPLA2 liposome hydrolysis, primary screen; inhibition, % at 12.2 µM; 370,000 tested, 0.56% active; AID 743126; Q9NZ20; QFRET BODIPY PC-A2 liposome hydrolysis, fluorescence;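 active = inhibition above mean plus 3 SD of compounds lying within the high and low control bounds, cut at about 19% in these data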
PLC-gamma1 inh: PLC-gamma1 (human) inhibition, primary screen. P19174. inhibition, % at 12.2 µM. purified PLC-gamma1, fluorogenic substrate, fluorescence. AID 720700. 370,000 tested, 0.84% active; in the data active = inhibition above about 9.5%
ADAM17 inh: ADAM17 inhibition, QFRET primary screen; P78536; recombinant ADAM17, EDANS/DABCYL FRET peptide cleavage; inhibition, % at 6.95 µM; 370,000 tested, 0.83% active;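 active = inhibition above the mean of compounds lying between control limits plus 3 SD, set per campaign, cut at about 8.5% in these data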
proKLK7 act: proKLK7 (human) activation, primary screen. P49862. purified proKLK7, EDANS-DABCYL substrate fluorescence; 100% is mature enzyme control, 0% vehicle. activation, % at 7 µM. 370,000 tested, 0.9% active. AID 652039;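 active = activation above the mean of all tested compounds plus 3 SD, computed per campaign excluding outliers beyond control limits, cut at about 13% in these data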
Target sequence (P49862 whole entry, looked up): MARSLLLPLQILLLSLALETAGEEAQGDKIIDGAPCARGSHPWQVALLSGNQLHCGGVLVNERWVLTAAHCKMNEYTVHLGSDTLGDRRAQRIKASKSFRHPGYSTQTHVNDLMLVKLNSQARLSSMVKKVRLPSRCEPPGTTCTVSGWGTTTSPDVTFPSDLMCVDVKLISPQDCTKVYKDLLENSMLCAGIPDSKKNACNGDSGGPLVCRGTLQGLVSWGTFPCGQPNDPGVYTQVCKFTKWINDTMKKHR
ADAM10 inh: inhibits human ADAM10; recombinant ADAM10, EDANS/DABCYL FRET peptide cleavage, 3 h; inhibition, % at 7 µM; 370,000 tested, 0.62% active; AID 720582;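 active = inhibition above a per-campaign cutoff equal to the mean of compounds falling between control-based bounds plus 3 SD, cut at about 20% in these data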
PLC-beta3 inh: PLC-beta3 (human) inhibition, primary screen | AID 720704 | Purified PLC-beta3, fluorogenic substrate, fluorescence | 370,000 tested, 0.18% active | inhibition, % at 12.2 µM; in the data active = inhibition above about 11%
ADAM10 confirm: human ADAM10 inhibition, confirmation; shares compounds with ADAM10 inh; ADAM10 QFRET peptide cleavage, EDANS fluorescence; inhibition, % at 6.95 µM; 2,100 tested, 1% active;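 active = inhibition above about 20% chosen separately for each screening run, limit read from the data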
ADAM17 ctr: counter-screen for ADAM10 exosite inhibitors: inhibitors of human ADAM17; shares compounds with ADAM10 inh; inhibition, % at 6.95 µM; AID 743214; 2,100 tested, 0.5% active; ADAM17 QFRET peptide cleavage, EDANS fluorescence;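 active = mean triplicate inhibition above the solvent-only control wells' mean plus 3 SD, cut at about 12% in these data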
ADAM10 ctr: counter-screen for ADAM17 exosite inhibitors: inhibitors of human ADAM10 | shares compounds with ADAM17 inh | recombinant ADAM10, EDANS/DABCYL FRET peptide cleavage, 3 h | inhibition, % at 6.95 µM | 2,900 tested, 47% active | AID 743256;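 active = mean inhibition over the triplicate runs exceeds the activity threshold set in the earlier primary screen, cut at about 20% in these data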
ADAM17 confirm: human ADAM17 inhibition, confirmation; shares compounds with ADAM17 inh; recombinant ADAM17, EDANS/DABCYL QFRET peptide cleavage; inhibition, % at 6.95 µM; 2,900 tested, 65% active;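 active = mean inhibition across replicates above the hit cutoff set in the primary screen, cut at about 8.5% in these data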
Large screens that a line does not name were inactive (follow-up assays come after a bar, where shown).

COC(=O)CN1C(c2cccc(Cl)c2)=Nc2ccc(Cl)cc2C1c1ccccc1 (stereo unspecified)	ADAM17 inh 16.2, ADAM10 inh 21.2 | ADAM10 confirm inactive | ADAM17 ctr inactive | ADAM10 ctr inactive | ADAM17 confirm 8.8
CCOC(=O)C1=CCN(S(=O)(=O)c2ccccc2Cl)C1c1ccc(Cl)c(Cl)c1 (stereo unspecified)	ADAM17 inh 15, ADAM10 inh 21 | ADAM10 confirm inactive | ADAM17 ctr inactive | ADAM10 ctr inactive | ADAM17 confirm inactive
CCN(c1ccc(NC(=O)COC(=O)/C=C/c2cccs2)cc1)C(C)C	ADAM17 inh 17.5, ADAM10 inh 34.4 | ADAM10 confirm inactive | ADAM17 ctr inactive | ADAM10 ctr 33.1 | ADAM17 confirm 17.8
CCCCC(=O)NC(c1ccc(OC)cc1)c1ccc2cccnc2c1O (stereo unspecified)	none
CC(C)(C)S(=O)N1C[C@@H]2CC(=O)C(CCO)=C2[C@H]1CCO (stereo partly specified)	none
Cc1cc(C)c(-c2cc(NC(=O)COC(=O)c3ccc(C#N)cc3)n(-c3ccccc3)n2)cc1C	ADAM17 inh 9.1, ADAM10 inh 23 | ADAM10 confirm inactive | ADAM17 ctr inactive | ADAM10 ctr 22 | ADAM17 confirm 13
CCN(CC)c1ccc(NC(=O)COC(=O)CSc2ccc(Br)cc2C)cc1	ADAM17 inh 20, ADAM10 inh 26 | ADAM10 confirm inactive | ADAM17 ctr inactive | ADAM10 ctr 41 | ADAM17 confirm 23
COc1cc(C(O)c2nc(-c3ccc4ccccc4c3)cs2)ccc1F (stereo unspecified)	ADAM17 inh 23, ADAM10 inh 49 | ADAM10 confirm inactive | ADAM17 ctr inactive | ADAM10 ctr 22 | ADAM17 confirm 15
Cc1cccc(NC(=O)c2cccc3c2-c2ccccc2C3=O)c1C	none
Cc1onc(-c2ccccc2)c1C(=O)OCC(=O)Nc1ccc(OC(F)(F)F)cc1	ADAM17 inh 9.4, ADAM10 inh 25 | ADAM10 confirm inactive | ADAM17 ctr inactive | ADAM10 ctr 33 | ADAM17 confirm 17
COc1ccc(OC)c(CNS(=O)(=O)c2ccccc2Br)c1	none
Cc1cccc(NC(=S)NNc2ncc(C(F)(F)F)cc2Cl)c1	ADAM17 inh 13.2, ADAM10 inh 21.4 | ADAM10 confirm inactive | ADAM17 ctr inactive | ADAM10 ctr inactive | ADAM17 confirm inactive
C=C(C)CNC(=S)Nc1cccc(N)n1	none
CCN(CC)S(=O)(=O)c1cccc(NC(=O)Nc2cccc(C(F)(F)F)c2)c1	ADAM17 inh 11.1, ADAM10 inh 30.2 | ADAM10 confirm inactive | ADAM17 ctr inactive | ADAM10 ctr 55.3 | ADAM17 confirm 29.1
C=CCNC(=O)COC(=O)c1ccc(Cl)c(S(=O)(=O)N(Cc2ccccc2)c2ccccc2)c1	ADAM17 inh 11.6, ADAM10 inh 21.9 | ADAM10 confirm inactive | ADAM17 ctr inactive | ADAM10 ctr 29.4 | ADAM17 confirm 19.9
N#Cc1c(Cl)nc(N/N=C/c2ccccc2)c(Cl)c1Cl	ADAM17 inh 9.1, ADAM10 inh 23 | ADAM10 confirm 31 | ADAM17 ctr 15 | ADAM10 ctr inactive | ADAM17 confirm inactive
CCC(C(=O)OCC(=O)Nc1ccc(SC(F)F)cc1)c1ccccc1 (stereo unspecified)	ADAM17 inh 12, ADAM10 inh 29 | ADAM10 confirm inactive | ADAM17 ctr inactive | ADAM10 ctr 43 | ADAM17 confirm 23
Cc1ccc(-c2ccc(CN3C(CC(C)C)C(=O)N(Cc4cn(CCC5OCCO5)nn4)CCS3(=O)=O)cc2)cc1 (stereo unspecified)	ADAM17 inh 9.8, ADAM10 inh 26.1 | ADAM10 confirm inactive | ADAM17 ctr inactive | ADAM10 ctr 26.0 | ADAM17 confirm 23.0
Cc1noc(C)c1COc1ccc(C(=O)OCc2nnc(-c3ccc(Cl)cc3)o2)cc1	PLC-gamma1 inh 12.2, ADAM17 inh 12.3, ADAM10 inh 21.7 | ADAM10 confirm inactive | ADAM17 ctr inactive | ADAM10 ctr 21.0 | ADAM17 confirm 13.7
O=C(/C=C/c1cccc(C(F)(F)F)c1)Nc1cccc(C(F)(F)F)c1	ADAM17 inh 12, ADAM10 inh 26 | ADAM10 confirm inactive | ADAM17 ctr inactive | ADAM10 ctr 29 | ADAM17 confirm 17
Cc1ccc(NC(=O)CSc2nn(-c3ccccc3)c(=S)s2)cc1S(=O)(=O)N(C)C	ADAM17 inh 9.0, ADAM10 inh 22.0 | ADAM10 confirm inactive | ADAM17 ctr inactive | ADAM10 ctr 32.8 | ADAM17 confirm 18.6
Cc1ccc(C)c(N(CC(=O)Nc2cc(Cl)ccc2Oc2ccccc2)S(C)(=O)=O)c1	ADAM17 inh 10.4, ADAM10 inh 29.0 | ADAM10 confirm inactive | ADAM17 ctr inactive | ADAM10 ctr 23.7 | ADAM17 confirm 13.3
CCCOC(=O)c1c(N)sc2c1CCC2	none
COc1ccc(NC(=O)CNC(=O)CC23CC4CC(CC(C4)C2)C3)c(OC)c1	none
COc1cc(C(=O)NNC(=O)c2cccc(Cl)c2)ccc1OCC(=O)N1CCOCC1	none
CN(C)c1ccc(NC(=O)/C=C/c2ccccc2Cl)cc1	ADAM17 inh 11.6, ADAM10 inh 22.5 | ADAM10 confirm inactive | ADAM17 ctr inactive | ADAM10 ctr inactive | ADAM17 confirm inactive
COc1ccc(Cl)c(NC(=O)C/C(C)=N/NC(=O)CCc2ccccc2)c1	ADAM17 inh 10.6, ADAM10 inh 24.7 | ADAM10 confirm inactive | ADAM17 ctr inactive | ADAM10 ctr inactive | ADAM17 confirm inactive
CCOC(=O)c1c(NC(=O)CN2C(=O)NC(C)(c3ccc(OC(F)F)cc3)C2=O)sc(C)c1C (stereo unspecified)	ADAM17 inh 10.9, ADAM10 inh 22.0 | ADAM10 confirm inactive | ADAM17 ctr inactive | ADAM10 ctr 34.2 | ADAM17 confirm 19.7
COC(=O)C1=C(C)N(Cc2ccc(C(F)(F)F)cc2)C(=NCc2ccccc2)NC1c1ccc(Cl)cc1 (stereo unspecified)	none
COc1ccc(NC(C)C(=O)N/N=C/c2ccccc2OCc2cccc(Br)c2)cc1 (stereo unspecified)	ADAM17 inh 8.8, ADAM10 inh 21.4 | ADAM10 confirm inactive | ADAM17 ctr inactive | ADAM10 ctr 48.0 | ADAM17 confirm 21.8
